What is called inhibition is the relative decrease from the control value, in per cent.

Where “and” joins values, the source holds several entries; their conditions need not be identical. Equal values may be shown once. Calls of active or inactive are those of the source. Cut-off read from the data, not from the text of the source, unless noted: active = inhibition above about 80%; inactive = the rest.

In assay [1] the test system is Neuropilin-2 / VEGF-C interaction (human). As to the kind of experiment: inhibitors of NRP2–VEGF-C binding, biochemical, microplate binding format, z-score (AID 743281; call rule not given here). The conditions noted are these: microplate NRP2/VEGF-C binding assay; stronger effect = lower value.
The nature of assay [2]: LFS_MB_P medulloblastoma growth inhibition, cell-based, chromothripsis tumors, cisplatin or BGB combos (AID 1671449).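 Note: cells exposed for 96 hours; 0% = vehicle DMSO and 100% = killing by high DMSO.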 The conditions noted are these: LFS_MB_P medulloblastoma cells.
Assay [3] can be described thus: HDN33 neuroblastoma growth inhibition, cell-based, chromothripsis tumors, cisplatin or BGB combos (AID 1671450).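 Note: cells exposed to compound for four days; 0% = vehicle DMSO and 100% = cell killing by high DMSO.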 The conditions noted are these: HDN33 neuroblastoma cells, stronger effect = higher value.
Assay [4] is described as follows: ICB984 medulloblastoma cell growth inhibition, synergistic combos for chromothripsis tumors, cisplatin or BGB combos (AID 1671451; call rule not given here;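 note: cells exposed for 96 hours before readout; 0% = vehicle DMSO and 100% = killing by high DMSO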). Particulars: ICB984 medulloblastoma cells, drug combinations, stronger effect = higher value.
Assay [5] can be described thus: HTB85 osteosarcoma cell growth inhibition, synergistic combos for chromothripsis tumors, BGB or cisplatin IC20 combos (AID 1671453).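 Note: cells exposed for 96 hours before readout; 0% = vehicle DMSO and 100% = high DMSO killing control.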 Particulars: HTB85 osteosarcoma cells, drug combinations, stronger effect = higher value.
Assay [6] is described as follows: MDA-MB-436 breast carcinoma cell growth inhibition, synergistic combos for chromothripsis tumors, BGB or cisplatin combos (AID 1671458; call rule not given here;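 note: cells exposed for 96 hours; 0% = vehicle DMSO and 100% = killing by high DMSO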). Particulars: MDA-MB-436 breast carcinoma growth inhibition, drug combinations, stronger effect = higher value.
Assay [7] is described as follows: growth inhibition of BT084 medulloblastoma cells, cell-based, ICGC_MB145, cisplatin and BGB IC40 combos (AID 1671461).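 Note: cells exposed to drugs for 96 hours; 0% = vehicle DMSO and 100% = high DMSO full killing control.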 Particulars: drug combinations, stronger effect = higher value.
Assay [8] can be described thus: growth inhibition of RCMB18 medulloblastoma cells, cell-based, cisplatin and BGB IC40 combos (AID 1671462).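 Note: cells exposed to compound for four days.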 The conditions noted are these: stronger effect = higher value.
A short description of assay [9]: growth inhibition of CRL1545 osteosarcoma cells, cell-based, cisplatin and BGB IC20 combos (AID 1671464).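 Note: cells exposed to compound for 96 hours before readout; 0% = vehicle DMSO and 100% = high DMSO killing control.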 The conditions noted are these: stronger effect = higher value.
Where [10] appears, read: measured here: with BGB IC20 combination, at 0.5 µM.
Setting [11] is: measured here: with cisplatin IC20 combination, at 0.5 µM.

As to `O=c1c(O[C@@H]2O[C@H](CO)[C@@H](O)[C@H](O)[C@H]2O)c(-c2ccc(O)c(O)c2)oc2cc(O)cc(O)c12`, in [1], the z-score was -0.152 (inactive).
Regarding `O=c1[nH]c(=O)n(C2CC(O)C(CO)O2)cc1F` (configuration not stated), the inhibition is -20.6% (inactive) and -34.4% (inactive) in assay [2] (at 0.5 µM, stronger effect = higher value); -20.3% and -26.1% in assay [2] (measured here: combination with BGB IC20, at 0.005 µM); -43.8% and -18.6% in [2] (measured here: combination with BGB IC40, at 0.005 µM); -14.2% and -19.6% in assay [2] (measured here: combination with BGB IC40, at 0.05 µM); -24.9% and -48.9% in assay [2] (measured here: combination with cisplatin, at 0.5 µM, stronger effect = higher value); -34.2% and -34.5% in assay [2] (measured here: combination with cisplatin, at 5 µM, stronger effect = higher value). Moreover, the inhibition in assay [3] (BGB combo, at 5 µM) is 90.8% and 95.2%; in assay [3] (at 0.5 µM), 75% (inactive) and 78.5% (inactive); in [3] (cisplatin combo, at 5 µM) it was 63% and 78%; in assay [3] (setting [10]) it was 72.2% and 74.3%; in [3] (setting [11]), 71.3% and 78.7%; in assay [3] (single agent, at 5 µM), 78.6% and 88.5%. Moreover, the inhibition in assay [4] (BGB IC20 combo, at 0.005 µM) is -21.6% and 13.5%; in [4] (BGB IC40 combo, at 0.005 µM), -12.3% and -34.3%; in assay [4] (BGB IC40 combo, at 0.05 µM), -9.05% and -30.1%; in assay [4] (at 0.5 µM), -17.5% (inactive) and -17.1% (inactive); in assay [4] (cisplatin combo, at 0.05 µM), -9.05% and -34.7%; in assay [4] (cisplatin combo, at 0.5 µM), -15.5% and -22.4%. Further, the inhibition in [4] (cisplatin combo, at 5 µM) was -14.7% and -40.3%; in assay [4] (measured here: 5 uM single agent, at 5 µM) it was -2.45% and 14.3%; in assay [5] (at 0.5 µM), -24.9% (inactive) and 12.1% (inactive); in assay [5] (measured here: with BGB IC20, at 0.5 µM) it was -52.4% and -21.4%; in [5] (measured here: with BGB IC20, at 5 µM), 5.67% and -8.07%; in assay [5] (measured here: with cisplatin IC20, at 0.5 µM), -22.6% and 15.4%. The inhibition in assay [5] (measured here: with cisplatin IC20, at 5 µM) is 14% and 12.8%; in [5] (single agent, at 5 µM), 12% and 38.7%; in assay [6] (at 0.5 µM) it was 39.9% (inactive) and 54.5% (inactive); in assay [6] (measured here: BGB combination, at 0.5 µM), 12.4% and 36%; in assay [6] (measured here: BGB combination, at 5 µM) it was 22.9% and 47.8%; in assay [6] (measured here: cisplatin combination, at 0.5 µM), 44% and 56.3%. The inhibition in assay [6] (measured here: cisplatin combination, at 5 µM) is 73% and 86.7%; in assay [7] (at 0.5 µM) it was -20.4% (inactive) and -2.18% (inactive); in assay [7] (cisplatin combination, at 0.5 µM), -4.33% and -24.2%; in [7] (cisplatin combination, at 5 µM), -24.6% and 6.37%; in assay [7] (measured here: BGB IC40 combination 0.05 uM, at 0.05 µM) it was -0.925% and 1.52%; in assay [7] (single agent, at 5 µM), -4.53% and -3.71%. For the same compound, the inhibition in assay [8] (at 0.5 µM) is -3.13% (inactive) and -17.8% (inactive); in assay [8] (cisplatin combo, at 5 µM), 11.8% and 9.06%; in [8] (measured here: BGB IC40 combination, at 0.05 µM), -3.94% and -12.9%; in assay [8] (measured here: combination with cisplatin, at 0.5 µM) it was 1.15% and 0.687%; in [8] (single agent, at 5 µM) it was -14.6% and -9.12%; in [9] (at 0.5 µM), 30.4% (inactive) and 66.8% (inactive). Also, the inhibition in assay [9] (setting [10]) was 10.3% and 56.4%; in assay [9] (setting [11]), 40.5% and 71.6%; in assay [9] (single agent, at 0.05 µM) it was 7.06% and 11.7%; in [9] (single agent, at 5 µM), 91.4% and 96.1%.

Values taken from PubChem BioAssay.
